# The list is not random: actives were taken first. Their share in the collection is about 9%.
# ALOX12 inh: ALOX12 (human) lipoxygenase inhibition. AID 1671190. Potency, µM (series often up to 108 µM), inactives show at the top dose activity change, negative = inhibition, most hits filed as inhibitors. 1.1% of 580,000 active. P18054. purified 12hLO, xylenol orange hydroperoxide absorbance; also: % is scaled to controls: 0 for no effect and ±100 for the full control effect
#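 Purified human 12hLO at 150 nM in 25 mM Hepes, 0.01% Triton X-100, pH 7.0, preincubated 15 min at room temperature with compound. Reaction started with 40 uM arachidonic acid, 30 min at room temperature. Hydroperoxide measured by Fe-xylenol orange, 573/405 nm absorbance ratio.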
# JMJD2A Tudor inh: inhibitors of human JMJD2A Tudor domain; O75164; AlphaScreen JMJD2A-Tudor / H3K4me3 peptide binding; Potency, µM (doses to about 114 µM), inactives show at the top dose activity change, negative = inhibition, usual class: inhibitors; 4.4% of 390,000 active; AID 504339; also: % is scaled to controls: 0 for no effect and ±100 for the full control effect; nearly all actives have a fitted effect of over 50% in size
# G9a block: blocks human histone lysine methyltransferase G9a; Q96KQ7; G9a H3K9 monomethylation, AlphaScreen, 2 h; Potency, µM (series often up to 102 µM), without a hit: at the top dose activity, negative = inhibition, actives largely listed as inhibitors; 8.8% of 350,000 active; also: % is scaled to controls: 0 for no effect and ±100 for the full control effect; nearly all actives have a fitted effect of over 75% in size
#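 Step 1: enzyme (final 20 nM) with compound, 15 min RT. Step 2: substrate peptide 500 nM and SAM 20 uM, 2 h RT. Step 3: anti-H3K9me1 antibody and AlphaScreen beads, 10 min, then plate read.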
# BAZ2B block: blocks human BAZ2B | Potency, µM (titrated, usually from 114 µM), for inactives: top-dose activity change, negative = inhibition, hits mostly inhibitors | Q9UIF8 | 4.4% of 360,000 active | AID 504333 | AlphaScreen BAZ2B-H3K14Ac peptide displacement; also: % is scaled to controls: 0 for no effect and ±100 for the full control effect; nearly all actives have a fitted effect of over 60% in size
#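 AlphaScreen luminescence quantifies BAZ2B engagement of H3K14Ac peptide; the protein and biotinylated peptide are both at 50 nM final, buffer PBS pH 7.4 with 0.01% Tween-20, all steps at room temperature.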
# PLK1 PBD inh: inhibitors of human PLK1 polo-box domain binding. P53350. Plk1 PBD binding of FITC phosphopeptide, fluorescence polarization. Potency, µM, without a hit: max response, negative = inhibition, actives largely listed as inhibitors. 2.8% of 360,000 active. AID 720504; also: series mostly up to about 57 µM; % is scaled to controls: 0 for no effect and ±100 for the full control effect; nearly all actives have a fitted effect of over 65% in size
# Target sequence (P53350 whole entry, looked up, the tested form may be a part): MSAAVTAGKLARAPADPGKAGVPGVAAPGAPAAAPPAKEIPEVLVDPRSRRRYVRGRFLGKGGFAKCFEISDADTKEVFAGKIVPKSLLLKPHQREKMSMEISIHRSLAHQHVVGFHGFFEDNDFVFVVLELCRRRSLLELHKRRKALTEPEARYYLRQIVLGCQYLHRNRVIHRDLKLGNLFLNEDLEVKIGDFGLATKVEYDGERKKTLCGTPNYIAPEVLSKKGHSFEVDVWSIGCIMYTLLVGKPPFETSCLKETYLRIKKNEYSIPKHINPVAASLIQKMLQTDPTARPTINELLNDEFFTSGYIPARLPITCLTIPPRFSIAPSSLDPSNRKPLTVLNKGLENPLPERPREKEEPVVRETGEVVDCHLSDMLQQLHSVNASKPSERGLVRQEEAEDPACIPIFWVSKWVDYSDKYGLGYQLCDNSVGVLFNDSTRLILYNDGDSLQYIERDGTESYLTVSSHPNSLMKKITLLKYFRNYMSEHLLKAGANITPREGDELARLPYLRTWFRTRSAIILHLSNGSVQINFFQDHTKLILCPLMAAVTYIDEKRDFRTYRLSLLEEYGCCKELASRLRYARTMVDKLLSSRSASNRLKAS
# HP1b binding inh: inhibitors of HP1-beta chromodomain binding to methylated histone tails; P83916; AlphaScreen HP1-beta / biotin-H3K9me3 peptide binding; Potency, µM (top dose mostly 114 µM), for the others: at the highest dose activity change, negative = inhibition, usual class: inhibitors; 0.56% of 390,000 active; AID 540317; also: nearly all actives have a fitted effect of over 70% in size
#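 Compound inhibition of the preformed complex between 50 nM HP1-beta and 50 nM biotinylated H3K9me3 peptide was read by AlphaScreen. Buffer was PBS pH 7.4 with 0.01% Tween-20. Incubations ran 30 min at room temperature, with 10 ug/mL donor/acceptor beads.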
# An asterisk follows results filed as active; ? = inconclusive; . = not tested or not shown; [ ] = dose if it differs, or a comment. Calls follow the shape of the dose curve; as a rule, active = well fitted curve in the direction sought with a large enough effect; inconclusive = small, poorly fitted or top-dose-only effect, or another doubt; inactive = no such curve, though single readings can be large; an effect the other way counts as inactive or inconclusive. Potency is read from the fitted curve at half-maximal effect.
SMILES,ALOX12 inh,JMJD2A Tudor inh,G9a block,BAZ2B block,PLK1 PBD inh,HP1b binding inh
O=C1C2=C(Nc3ccccc3SC2c2ccccc2C(F)(F)F)c2ccccc21 (configuration not stated),-22%,22µM*,11µM*,?,.,?
COc1cccc(C(=O)/C=C/Nc2ccc(S(=O)(=O)Nc3nc(C)cc(C)n3)cc2)c1,-6%,-18%,9%[59 µM],-3%,0%,0%
COc1cc(C(=O)Nc2ccc3c(c2)OCO3)ccc1-n1cnnn1,2%,-7%,-1%[59 µM],8%,-4%,14%
Cc1ccc(-c2nc3ccc(C(=O)O)cc3nc2-c2ccc(C)cc2)cc1,?,-28%,-12%,?,30µM*,1%
C=CCOC(=O)c1[nH]c2c(c1C)C(=O)CC(c1cc(OC)c(OC)c(OC)c1)C2 (configuration not stated),.,-2%,-27%,-3%,-6%,42%
CC(NC(=O)c1cc(-c2ccccc2)n[nH]1)c1ccc(F)c(F)c1 (configuration not stated),15%,.,.,.,.,.
O=C(CCl)N1c2ccccc2CCc2ccccc21,?,.,?,-2%,.,.
Cc1ccc(S(=O)(=O)NCC(c2ccc(N(C)C)cc2)N2CCc3ccccc32)cc1C (configuration not stated),1%,7.1µM*,5.6µM*,6.3µM*,.,-24%
O=C(O)Cn1cc(C(=S)N2CCOCC2)c2ccccc21,10µM*,-18%,?,-14%,24µM*,-20%
Clc1ccc(C2C3=C(Nc4ncnn42)c2ccccc2CC3)cc1 (configuration not stated),.,.,-45%[12.7 µM],-9%,.,.
O=C(CSc1ccc2c(c1)OCCO2)Nc1ccc(Br)cn1,?,8%,45µM*,6%,?,57%
Cc1cccc(Nc2ccc([N+](=O)[O-])cc2C(=O)O)c1,-26%,?,1.4µM*,50µM*,-9%,0%
CC(=O)NC1(C)CCN(Cc2ccccc2-c2ccc3c(ccn3C)c2)C1 (configuration not stated),28µM*,.,.,.,.,.
CCn1c(SCC(=O)NCCc2ccc(OC)c(OC)c2)nc2c([nH]c3ccccc32)c1=O,?,.,.,.,-17%,.
CCN(CC)S(=O)(=O)c1ccc(N2CCOCC2)c(NC(=O)c2cc([N+](=O)[O-])ccc2Cl)c1,10%,-11%,?,-19%,-6%,-8%
COCC1CN(C2CCC2)CC12CCN(C(=O)C1(c3ccccc3)CC1)CC2 (configuration not stated),2%,.,.,.,.,.
O=C(NCc1ccccc1)C1C(c2ccccc2)=Nc2ccccc2N1C(=O)c1cnccn1 (configuration not stated),0%,.,.,.,-18%,.
Cc1ccccc1N1CCN(C2CCCN(C(=O)c3ccc(Cl)s3)C2)CC1 (configuration not stated),0%,-16%,-15%,-35%,2%,6%
Cc1ccccc1NC(=O)c1sc2c(c1C)C(c1cccs1)CC(=O)N2 (configuration not stated),25µM*,.,.,.,.,.
N#Cc1c(NCCCO)nc(NCc2ccccc2)c2c1CCN(Cc1ccccc1)C2,?,56µM*,40µM*,32µM*,-10%,?
CCN(CC)c1ccc(NC(=O)c2ccc(NC(=O)C3CCCO3)cc2)c(C)c1 (configuration not stated),?,-33%,8.9µM*,-37%,2%,-13%
CNC(=S)NNC(=O)c1ccc(C)cc1,18%,.,.,.,.,.
COc1ccc(CCNCc2ccc(OCc3ccccc3)cc2)cc1,-26%,-6%,10%,2%,-3%,12%
OCc1c[nH]c(=S)n1CCOc1cccc(C(F)(F)F)c1,?,22µM*,?,-25%,-23%,16%
Cc1ccc(C)c(OCCn2cc(/C=C(\C#N)C(=O)NCC3CCCO3)c3ccccc32)c1 (configuration not stated),-9%,?,-9%[59 µM],-5%,30µM*,2%
SMILES,ALOX12 inh,JMJD2A Tudor inh,G9a block,BAZ2B block,PLK1 PBD inh,HP1b binding inh
CO/N=C(\C(=O)N[C@@H]1C(=O)N2C(C(=O)O)=C(COC(N)=O)CS[C@H]12)c1ccco1,5%,25µM*,?,-6%,-24%,15%
CC(=O)NC(CCS(C)(=O)=O)C(=O)Nc1nccs1 (configuration not stated),?,10%[11.4 µM],?,-30%,27µM*,-10%
Cc1cccn2c(=O)c(/C=C(\C#N)C(N)=O)c(N3CCN(c4cccc(Cl)c4)CC3)nc12,0%,?,22µM*,-34%,-11%,-11%
CCN(CC)c1nc2c(c(=O)n(C)c(=O)n2C)n1CC(=O)C12CC3CC(CC(C3)C1)C2,14%,.,.,.,.,.
CCN(CC)Cc1cnc2c(C(=O)N3CCCC(COC)C3)cnn2c1 (configuration not stated),49%,.,.,.,.,.
O=C(Nc1nnc([C@@H]2C[C@H](O)[C@@H](CO)O2)s1)Nc1ccccc1Oc1ccccc1,-7%,.,.,.,0%,.
CCN1C(=O)[C@H]2[C@H]3[C@H](O)[C@H](O)C/C(=N\O[C@H](C)c4cn([C@H](CO)Cc5ccccc5)nn4)[C@@H]3CC[C@H]2C1=O,.,.,?,-3%,.,.
O=c1cc(O)c(-c2ccc(Cl)cc2)c(Cl)[nH]1,?,-12%,.,-29%,-2%,20%
Cc1cc(NC(=O)c2cc([N+](=O)[O-])ccc2Cl)no1,0%,-13%,3%,-12%,-11%,22%
CN1CCC(=NNC(=O)C(=O)Nc2cccc(Br)c2)CC1,-1%,22µM*,-5%[59 µM],-27%,12µM*,5%
Cc1ccccc1-n1c(SCC(=O)N2CCC(C(=O)O)CC2)nnc1-c1ccncc1,8%,-6%,-1%,29%,-21%,53%
CC1CCN(C(=O)c2ccc3c(c2NCCO)C(=O)c2ccccc2C3=O)CC1,0%,45µM*,?,32µM*,-2%,?
COc1ccc2c(-c3ccc(OCCN4CCOCC4)cc3)c(-c3ccccc3OC)sc2c1,.,?,.,.,-17%,-17%
Cc1ccc2cc3cc(C(=O)NCCCN4CCCC4)oc3nc2c1,?,?,79µM*,-16%,?,22%
Cc1cnc(NC(=O)C2COc3ccccc3O2)s1 (configuration not stated),?,?,35µM*,?,-6%,-2%
COCCCn1[nH]c2c3c(ccc2c1=O)C(=O)c1ccccc1C3=O,?,-32%,7.1µM*,?,-6%,-18%
Cc1ccccc1NCCNc1ccccc1C,11%,-30%,45µM*,?,0%,-8%
CC(C)OC(=O)c1cc(-c2ccc(C=O)o2)ccc1Cl,?,5%,?,-33%,-10%,14%
Cc1c(C(=O)c2ccc3c(c2)OCO3)ccc2c1OCO2,-10%,3%,.,.,6%,73%
[O-]/[N+](=C\c1ccccc1)c1ccccc1,?,-16%,10%[0.501 µM],11%,-12%,16%
O=C(N/N=C/c1cccc2ccccc12)c1ccncc1,24%,8%,.,?,4%,24%
CC(C)[C@H](NS(=O)(=O)c1ccc2c(c1)OCCO2)C(=O)OCC(=O)Nc1ccccc1Cl,-11%,-1%,20%[59 µM],9%,-1%,24%
